Consider 89 compounds from ChEMBL document CHEMBL3988442, “University of Dundee, Small-Polar-MMV Screening Library” (2021).

Structures are written as SMILES. The whole screen tested about 69,000 compounds, of which about 950 (1.4%) showed an effect of 50% or more. The full list was thinned out, with strong results kept by preference.

The subject of this experiment is Mycobacterium tuberculosis. Nature of the experiment: Cornell M. t heat shock assay. Note: in the data most compounds retested in dose-response had high values. Set-up: dose or concentration left out as unconfirmed. Type of experiment: functional, organism-based.
As to `Cn1cc(CN2CCCC23CCN(C(=O)c2ccccc2)CC3)cn1.O=C(O)C(F)(F)F`, the “Percent Effect” value is given as -27.87%. On to `Cc1nccc(CN2CC[C@H](Oc3cccc(F)c3)[C@@](C)(O)C2)n1`, for which the “Percent Effect” value is listed as -10.08%. On to `CC[C@H]1CN2CC[C@H]1C[C@@H]2CNC(=O)Nc1ccc(Br)cc1`, for which the “Percent Effect” value is listed as 4.849%. With `CN1C(=O)CC(N(C)Cc2nc3ccccc3c(=O)[nH]2)C1=O` (centres undefined), the “Percent Effect” value is 15.14%.

Regarding `CS(=O)(=O)N1CCN(C(=O)CCC2CCCO2)CC1` (centres undefined), the “Percent Effect” value is 9.25%. Take `O=C(c1ccccn1)N1CCc2c(nc(-c3ccncc3)[nH]c2=O)C1`: the “Percent Effect” value is -10.2%. On to `O=C(O)C(F)(F)F.O=C(O)C(F)(F)F.O=C1CO[C@@H]2CN(CC3CCOCC3)C[C@H]2N1Cc1ccncc1`, for which the “Percent Effect” value came out at -5.107%.

On to `CCC(C)N1Cc2c(C(=O)N3CCOCC3)nn(C)c2C1.O=C(O)C(F)(F)F` (centres undefined), for which the “Percent Effect” value is -5.344%. Next, `COc1ccc(Cl)cc1CS(=O)(=O)Cc1nc(C2CC2)no1`: 45.18%; `CC(C1CCN(Cc2cccc(OC(F)F)c2)CC1)N1CCOCC1` (centres undefined): 1.128%; `Cc1ccc(CNC2CCCc3c2cnn3Cc2ccccc2)s1.Cl` (centres undefined): 52.93%.

With `Cc1cnc(C(=O)N2CCN(C(=O)C(C)C)[C@@H]3CS(=O)(=O)C[C@@H]32)cn1`, the “Percent Effect” value is 4.224%. On to `CCC(C)NC(=O)Cn1c(Nc2cc(C)cc(C)c2)nc(C)cc1=O` (centres undefined), for which the “Percent Effect” value turned out to be 104.5%. Next, `COc1ccc(CCNC(=O)Nc2cc(C)nn2C)cc1`: 8.379%.

With `CCOC1COC2(CCN(Cc3ccc(C)cc3)CC2)C1.O=C(O)C(F)(F)F` (centres undefined), the “Percent Effect” value turned out to be -2.769%.

Regarding `CS(=O)(=O)N1C[C@H]2CC[C@@H]1CN(Cc1ccncc1)C2`, the “Percent Effect” value was -0.4425%. Next, `COCC1c2nnn(CC3CC3)c2CCN1C(=O)c1ccnnc1` (centres undefined): -6.272%; `Cl.Cl.O=C([C@H]1CCCN1)N1CC2(CCNCC2)c2cc(Cl)ccc21`: -22.31%; `CC(C)Nc1ccnc(N2Cc3cnc(C(C)(C)C)nc3C2)n1`: 52.72%.

Regarding `CNC(=O)C1CCN(Cc2nc(-c3ccc(SC)cc3)oc2C)C1` (centres undefined), the “Percent Effect” value turned out to be 12.81%. Regarding `CC(=O)N1CCN(Cc2ccccn2)CC2(CC(=O)N(C)C2)C1.O=C(O)C(F)(F)F.O=C(O)C(F)(F)F` (centres undefined), the “Percent Effect” value was determined as -32.82%. In the case of `CC(=O)N1CCC2(CC1)CNc1c(F)cccc12.Cl`, the “Percent Effect” value is 12.35%. As for `c1ccc(-c2nc(SCc3nnc(C4CC4)o3)n[nH]2)nc1`, the “Percent Effect” value is reported as 78.14%. Turning to `COc1ccc(CN2C[C@H]3C[C@H](CN(C)C)O[C@H]3C2)cc1.O=C(O)C(F)(F)F.O=C(O)C(F)(F)F`, the “Percent Effect” value was -20.17%. For `CCN(CC)C(=O)Cn1ccc2cc(NC(=O)C3CC3)ccc21`, the “Percent Effect” value was determined as 25.7%.

On to `CN(C)C1CCN(C(=O)c2cc(-c3ccn(C)n3)n3ccccc23)CC1.O=C(O)C(F)(F)F`, for which the “Percent Effect” value is listed as 44.75%.

As for `CN(C(=O)NCc1nccn1Cc1ccccc1)C1CC1`, the “Percent Effect” value is reported as -34.67%. In the case of `COC(=O)C(NC(=O)c1ccc(NC2CC2)nc1)c1ccccc1` (centres undefined), the “Percent Effect” value was 51.61%. As for `COCCN1C[C@@H]2[C@@H](OC)CCN(Cc3cccs3)[C@@H]2C1.O=C(O)C(F)(F)F.O=C(O)C(F)(F)F`, the figure is -45.94%; as for `COc1ccc(CN2CC(=O)N(c3ccc(C)cc3)CC2C)cc1O` (centres undefined), -4.116%; as for `Cc1[nH]ccc1C(=O)N1CCCC(c2nccn2Cc2cscn2)C1` (centres undefined), -1.058%. `Cn1cc(CN2CCCC23CCN(C(=O)c2ccccn2)CC3)cn1.O=C(O)C(F)(F)F`: the “Percent Effect” value is given as -28.64%. `Cl.Cl.O=C([C@@H]1CSCN1)N1CC2(CCNCC2)c2cc(Cl)ccc21`: the “Percent Effect” value is listed as 3.414%. On to `Cc1nn(CC(=O)Nc2ccc(F)cc2)c(N)c1C#N`, for which the “Percent Effect” value is 51.75%. For the compound `Cc1cnc(CN(C)C2CCN(CC(=O)Nc3nccs3)C2)o1` (centres undefined), the “Percent Effect” value is recorded as 66.08%. As to `Cc1ccc(C(=O)N2CCn3c(COCC4CC4)cnc3C2C)nc1.O=C(O)C(F)(F)F` (centres undefined), the “Percent Effect” value was -9.703%. `Cc1nnc2n1CCN(Cc1ncc(-c3ccccc3)o1)C2`: the “Percent Effect” value was -5.111%. Consider `Cc1nc(CN2CCCC2Cn2cncn2)nc2ccccc12` (centres undefined), for which the “Percent Effect” value amounted to 19.17%.

In the case of `Cc1cc(N(C)C)nc(C2CCCN2)n1.Cl.Cl` (centres undefined), the “Percent Effect” value was -13.2%. As for `CC(C)Cc1ncc2c(n1)CN(c1nccc(NC(C)C)n1)C2`, the figure is 83.11%; as for `CN1CCN([C@@H]2CCN(CC3=Cc4cc(Cl)ccc4OC3)C[C@H]2O)CC1`, -1.479%; as for `Cl.Fc1ccc(F)c(CN2CCC(c3cc4ncccc4cn3)CC2)c1`, 103.6%. With `C1CCC(CN2Cc3nnn(CC4CC4)c3C(COCC3CC3)C2)C1.O=C(O)C(F)(F)F` (centres undefined), the “Percent Effect” value amounted to 40.48%. In the case of `Fc1ccc(-c2nc(CNCCn3cccn3)cs2)cc1`, the “Percent Effect” value came to 66.63%. `Cc1cc(C2CCCN(CC(=O)Nc3nc4c(s3)CCC4)C2)n[nH]1` (centres undefined): the “Percent Effect” value came out at 104%.

For the compound `Cc1cccc(CN2CCC3(CCN(c4ncccn4)CC3)C2=O)c1.O=C(O)C(F)(F)F`, the “Percent Effect” value was 21.29%. Regarding `O=C(Cc1ccccc1)N1CCCC2(COCCN(CC3CC3)C2)C1.O=C(O)C(F)(F)F` (centres undefined), the “Percent Effect” value worked out at -3.666%. As to `CCc1ccc(CN2CCc3ncnc(-c4cccnc4)c3CC2)o1.O=C(O)C(F)(F)F.O=C(O)C(F)(F)F`, the “Percent Effect” value was -16.65%.

Consider `O=C(CSc1nnc(N2CCNCC2)s1)Nc1ccccc1.O=C(O)C(F)(F)F`, for which the “Percent Effect” value worked out at -1.012%. On to `Cl.Cn1ccnc1N1CCN(C(=O)Cc2ccc(Cl)cc2)CC1`, for which the “Percent Effect” value was -26.02%. As for `CC(C)CN(Cc1nc2c(cnn2C)c(=O)[nH]1)C(C)C`, the figure is 9.965%. Next, `Cc1nc(C)c(C(C)NCc2cnc(N3CCOCC3)nc2)s1.Cl` (centres undefined): -16.16%; `CC(=O)Nc1nc(CN2CCCC2Cn2cc(C)cn2)cs1` (centres undefined): 69.78%; `CC(C)CN1CC[C@H](c2nnc(COc3ccc(F)cc3)o2)C1`: 15.46%.

For the compound `Cc1nc(CN2CCCCC2Cn2cccn2)nc2ccccc12` (centres undefined), the “Percent Effect” value worked out at 49.4%.

On to `CCc1nc2ccccc2c(=O)n1CC1(O)CCNCC1.Cl`, for which the “Percent Effect” value is -1.704%. In the case of `COCCC(=O)N1CC2(CCN(Cc3ccccc3Cl)CC2)C1.O=C(O)C(F)(F)F`, the “Percent Effect” value is recorded as 12.96%. Next, `O=C(CCc1ccsc1)NCC1CCN(C2CC2)C1` (centres undefined): -16.29%; `Cc1ccc(-c2nc(CN3CCOC(Cn4cccn4)C3)no2)cc1` (centres undefined): 60.58%; `O=C(N1CCCC1)N1Cc2nccn2CC(CN2CCCC2)C1.O=C(O)C(F)(F)F` (centres undefined): -12.61%. As for `Cc1cc(C(F)(F)F)n2nc(C3CCCN3C3CCSCC3)cc2n1.O=C(O)CC(O)(CC(=O)O)C(=O)O` (centres undefined), the “Percent Effect” value is -13.15%. Consider `CCN(Cc1ccncc1)C(=O)CCn1c(C)cc2ccccc21`, for which the “Percent Effect” value worked out at 10.06%. Next, `O=C(O)C(F)(F)F.O=C1COC2(CCN(C(=O)c3ccoc3)CC2)CN1Cc1ccccn1`: -25.96%; `N#Cc1cccc(OC23CCCN(CC2)C3)c1` (centres undefined): -19.96%; `CC1c2ncc(Cn3cccn3)n2CCN1Cc1cccnc1.O=C(O)C(F)(F)F.O=C(O)C(F)(F)F` (centres undefined): -18.15%. Turning to `c1cnnc(N2CCCC2CNCc2nc(-c3ccco3)no2)c1` (centres undefined), the “Percent Effect” value is 13.72%. For `Cc1cc(C)c(N(CC(O)CNCc2ccco2)S(C)(=O)=O)c(C)c1.O=C(O)c1ccccc1` (centres undefined), the “Percent Effect” value is reported as 18.07%. As for `Cc1ccc2c(c1)OCCCC2NCc1nnc2n1CCCCC2` (centres undefined), the “Percent Effect” value is reported as -7.759%. Consider `O=C(NCc1cccs1)[C@H]1CO[C@H]2CCN(C3CCCC3)C[C@H]2C1.O=C(O)C(F)(F)F`, for which the “Percent Effect” value is given as 16.16%. Turning to `O=C(CN1CCCCCC1)NCc1cccnc1Oc1ccccc1`, the “Percent Effect” value is listed as 2.86%. Regarding `O=C(C1CC=CC1)N1CCC2(CCN(Cc3ccccn3)C2=O)C1.O=C(O)C(F)(F)F` (centres undefined), the “Percent Effect” value was -18.77%.

Consider `O=C(O)C(F)(F)F.c1cnc(N2CCO[C@@H]3CN(Cc4ccoc4)C[C@@H]3C2)nc1`, for which the “Percent Effect” value was -2.175%. With `CN1C(=O)[C@H](OC(N)=O)[C@@H](C(=O)Nc2ccccc2)C12CCNCC2`, the “Percent Effect” value was 31.45%.

For the compound `O=C(O)c1cccc(CN2CCCC(c3ccn[nH]3)C2)c1` (centres undefined), the “Percent Effect” value is -8.776%. Take `O=C(O)C(F)(F)F.O=C(c1ccncn1)N1CCC[C@]2(C[C@H](Oc3ncccc3F)CO2)C1`: the “Percent Effect” value is reported as -22.98%. Turning to `Cc1nc(N)ncc1C(=O)N1CCCC(CCc2ccc(F)cc2)C1` (centres undefined), the “Percent Effect” value is on record as -19.18%. For the compound `Cc1cnc(NC(=O)c2cccc(CN(C)Cc3snnc3C)c2)s1`, the “Percent Effect” value is given as 9.507%. On to `COCCNC(=O)Cn1ccc2ccc(F)cc21`, for which the “Percent Effect” value was 14.54%.

Consider `CC/N=c1\c(NC(=O)C(C)(C)C)c(O)oc2ccccc12`, for which the “Percent Effect” value amounted to -10.16%. As for `CO[C@@H]1CCN(Cc2c(C)noc2C)[C@@H]2CN(Cc3cccnc3)C[C@@H]21.O=C(O)C(F)(F)F.O=C(O)C(F)(F)F.O=C(O)C(F)(F)F`, the “Percent Effect” value was 14.07%. With `CC1=N[C@@]2(CC[C@@H]3CN(Cc4ccc(C)cc4)C[C@@H]32)C(=O)N1CC1CC1.O=C(O)C(F)(F)F`, the “Percent Effect” value is listed as 0.8614%. As for `CCCc1noc(CS(=O)(=O)CC(=O)NC(C)CCC)n1` (centres undefined), the figure is 60.91%; as for `CN(C)Cc1cc(C2CCCCN2S(=O)(=O)Cc2ccccc2)nn1C.Cl` (centres undefined), -25.85%.

Turning to `CC(C)NC(=O)c1csc(NC2CC2)n1`, the “Percent Effect” value came to 28.59%. As to `CC1(C)CC(N2Cc3nc(N4CCCC4)ncc3C2=O)CC(C)(C)N1`, the “Percent Effect” value is 8.213%.

Turning to `CC1CN(CC(=O)NC2CCCC2)CCN1c1ccc2nncn2n1` (centres undefined), the “Percent Effect” value worked out at 176.2%. For the compound `NC(=O)CN1CCCC1c1csc(Nc2cnccn2)n1` (centres undefined), the “Percent Effect” value was 58.45%. `CNC(=O)CC1CCN(Cc2nc(-c3cccc(Cl)c3)oc2C)CC1`: the “Percent Effect” value is 52.75%.

Regarding `COc1cc(C(=O)NS(=O)(=O)c2cc(Cl)sc2Cl)ccc1OC(F)F`, the “Percent Effect” value came out at -14.59%.
